Experimental data published in the supplement of paper PMC4723716.
± gives the uncertainty stated by the source. In all, about 9,900 compounds were measured (“viability index relative to DMSO control”: median about 1, lowest 2% from about 0.85 on). This is one part of a sample in which the lowest values are shown more often than they occur.

System: Plasmodium falciparum NF54 stage V gametocytes
Experiment: viability index relative to DMSO control (fraction); higher = less gametocyte killing
Settings: 2.5 µM, incubation time: 72 h
In short: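 Viability index is the count of red-stained particles in a well divided by the plate mean of solvent-only wells. Particles of 20–70 µm2 were counted in one imaged field per well after one to two hours with 3 µl of 2.5 µM MitoTracker Red CMXRos and 0.13% saponin. Before staining, P. falciparum NF54 stage V gametocytes in serum-free medium (0.75% gametocytemia, 1.25% hematocrit, 10 µl, 1,536-well plates) were kept with compound at 2.5 µM for 72 hr at 37°C under low oxygen.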

[1] = library set: Broad Institute Blood Stage
[2] = library set: Broad Institute DOS

SMILES: COc1ccc2c3c([C@@H](CO)N(C[C@]33CCN(CC3)C(=O)Nc3cccc(F)c3)C(=O)C3CCCC3)n(C)c2c1
- viability index [1]: 0.822 ± 0.039

SMILES: COc1ccc2c3c([nH]c2c1)[C@@H](CO)N(C[C@]31CN(CC2CC2)C1)C(=O)CN(C)C
- viability index [2]: 0.939 ± 0.018

SMILES: COc1cccc(S(=O)(=O)N(C)C[C@H]2OCc3ccccc3-c3c(n(C)c4ccccc34)C(=O)N([C@@H](C)CO)C[C@H]2C)c1
- viability index [2]: 0.833 ± 0.059

SMILES: C[C@H](CO)N1C[C@H](C)[C@@H](CN(C)S(=O)(=O)c2ccc([N+](=O)[O-])cc2)OCc2ccccc2-c2c(n(C)c3ccccc23)C1=O
- viability index [2]: 0.896 ± 0.046

SMILES: COc1ccc(S(=O)(=O)Nc2ccc3c(c2)C(=O)N([C@H](C)CO)C[C@H](C)[C@@H](CN(C)S(=O)(=O)c2ccc(Cl)cc2)OCCCC[C@H](C)O3)cc1
- viability index [2]: 0.886 ± 0.03

SMILES: N#C[C@H]1[C@@H](c2ccccc2-c2cccc(F)c2)[C@H](CO)N1S(=O)(=O)c1cccc(F)c1
- viability index [2]: 1.17 ± 0.1

SMILES: O=C(NCc1ccccc1)[C@H]1[C@H](CO)[C@H]2Cn3c(cccc3=O)[C@@H]1N2C(=O)Cc1ccccn1
- viability index [2]: 1.01 ± 0.015

SMILES: COc1ccccc1-c1cccc(-c2nc(C(=O)N3CCN(C)CC3)cc3c2[C@H](CCO)N([S@@](=O)C(C)(C)C)C3)c1
- viability index [2]: 1.03 ± 0.032

SMILES: O=S(=O)(c1cccc(F)c1)N1[C@@H]2CNC[C@H]1[C@H]2c1ccc(-c2ccccc2F)cc1
- viability index [2]: 1.06 ± 0.051

SMILES: COc1ccc2c3c([nH]c2c1)[C@@H](CO)N(C[C@]31CCN(CC1)S(C)(=O)=O)C(=O)NC1CCCC1
- viability index [2]: 1.01 ± 0.02

SMILES: COc1ccc(CN2C[C@H](O)COC[C@@H]3O[C@H](CC(=O)N(C)C)CC[C@H]32)cc1
- viability index [2]: 1.08 ± 0.1

SMILES: COc1cccc(S(=O)(=O)N(C)C[C@H]2OCc3ccccc3-c3c(n(C)c4ccccc34)C(=O)N([C@H](C)CO)C[C@H]2C)c1
- viability index [2]: 0.952 ± 0.034

SMILES: C[C@H]1CN([C@@H](C)CO)C(=O)c2c(c3ccccc3n2C)-c2ccccc2CO[C@H]1CN(C)Cc1cccc(C(F)(F)F)c1
- viability index [2]: 0.952 ± 0.02

SMILES: Cc1noc(C)c1S(=O)(=O)N(C)C[C@@H]1OCc2cn(nn2)CCCC(=O)N([C@@H](C)CO)C[C@H]1C
- viability index [2]: 1.03 ± 0.014

SMILES: CCC(=O)Nc1ccc2c(c1)C(=O)N(C)C[C@@H](OC)[C@H](C)CN(C(=O)Cc1cccnc1)[C@@H](C)CO2
- viability index [2]: 1.13 ± 0.043

SMILES: C[C@@H]1CN([C@H](C)CO)C(=O)Cc2cc(NC(=O)Nc3ccc(F)cc3)ccc2O[C@H]1CN(C)S(C)(=O)=O
- viability index [2]: 0.939 ± 0.16

SMILES: CCC(=O)N1CC2(C1)[C@@H](c1ccc(-c3cccc(C)c3)cc1)[C@@H](CO)N2S(C)(=O)=O
- viability index [2]: 1.057 ± 0.0069

SMILES: COc1ccc2c3c([C@H](CO)N(Cc4nccs4)C[C@]33CCN(CC3)C(=O)CN(C)C)n(C)c2c1
- viability index [2]: 0.955 ± 0.12

SMILES: COc1ccc(S(=O)(=O)N(C)C[C@H]2OCCCC[C@H](C)Oc3ccc(NC(=O)Cc4ccccc4)cc3C(=O)N([C@@H](C)CO)C[C@H]2C)cc1
- viability index [2]: 0.791 ± 0.031

SMILES: CN(C)C(=O)c1cccc(-c2cccc(-c3nc(C(=O)N4CCCCC4)cc4c3[C@H](CCO)N([S@@](=O)C(C)(C)C)C4)c2)c1
- viability index [2]: 1.04 ± 0.0013

SMILES: O=C1CCC(=O)N[C@@H](c2ccccc2)C/C=C\CCN1
- viability index [2]: 1.01 ± 0.087

SMILES: N#C[C@@H]1N[C@H](CO)[C@H]1c1ccc(-c2cccc(F)c2)cc1
- viability index [2]: 1.18 ± 0.088

SMILES: N#Cc1cccc(-c2ccc([C@@H]3[C@@H]4CN(C(=O)c5ccc6c(c5)OCO6)C[C@H]3N4)cc2)c1
- viability index [2]: 0.896 ± 0.077

SMILES: COc1ccc2c3c([C@@H](CO)NC[C@]33CCN(Cc4ccc(cc4)-c4ccccn4)CC3)n(C)c2c1
- viability index [1]: 0.946 ± 0.052

SMILES: COCC(=O)Nc1ccc2c(c1)C(=O)N(C)[C@H]1CC[C@@H](CC(=O)NC3Cc4ccccc4C3)O[C@@H]1CO2
- viability index [2]: 1.16 ± 0.13

SMILES: C[C@@H]1C/C=C/C[C@@H](c2ccccc2)NC(=O)[C@H](C)N(C)C(=O)c2ccccc2O1.C[C@@H]1C/C=C\C[C@@H](c2ccccc2)NC(=O)[C@H](C)N(C)C(=O)c2ccccc2O1
- viability index [2]: 1 ± 0.069

SMILES: Cc1noc(C)c1S(=O)(=O)Nc1ccc2c(c1)C(=O)N([C@@H](C)CO)C[C@@H](C)[C@@H](CN(C)C(=O)Nc1cccc3ccccc13)OCCCC[C@H](C)O2
- viability index [2]: 0.828 ± 0.11

SMILES: CCS(=O)(=O)Nc1ccc2c(c1)C(=O)N(C)[C@@H]1CC[C@H](CC(=O)NC3CCCCC3)O[C@@H]1CO2
- viability index [2]: 0.905 ± 0.12

SMILES: CO[C@H](CN(C)S(=O)(=O)c1ccc(C)cc1)[C@H](C)CN(C(=O)Nc1ccccc1F)[C@H](C)CO
- viability index [2]: 1.06 ± 0.026

SMILES: Cc1cccc(-c2ccc([C@@H]3[C@@H]4CN(C(=O)c5ccncc5)C[C@H]3N4)cc2)c1
- viability index [2]: 1.09 ± 0.12

SMILES: NCC[C@@H]1CC[C@H](NS(=O)(=O)c2ccc(Cl)cc2)[C@H](CO)O1
- viability index [2]: 1.08 ± 0.093

SMILES: COc1cccc(S(=O)(=O)N(C)C[C@@H]2OCc3ccccc3-c3c(n(C)c4ccccc34)C(=O)N([C@H](C)CO)C[C@@H]2C)c1
- viability index [2]: 0.826 ± 0.058

SMILES: COc1cccc(C#Cc2ccc([C@@H]3[C@@H](C#N)N(C(=O)C4CCCCC4)[C@H]3CO)cc2)c1
- viability index [1]: 0.7 ± 0.1

SMILES: CC(=O)N1CC2(C1)[C@@H](c1ccc(-c3ccc(F)cc3)cc1)[C@@H](CO)N2CC1CC1
- viability index [2]: 1.08 ± 0.023

SMILES: O=C(CC1CC1)N1CC(=O)N2[C@H](C1)[C@H](c1ccc(C#Cc3cccc(F)c3)cc1)[C@@H]2CO
- viability index [2]: 0.974 ± 0.063

SMILES: C[C@H](CO)N1C[C@H](C)[C@H](CN(C)C(=O)NC2CCCCC2)Oc2ccc(N(C)C)cc2CC1=O
- viability index [2]: 1.13 ± 0.1

SMILES: O=C(c1ccccc1F)N1CC(=O)N2[C@H](C1)[C@@H](c1ccc(-c3ccc(F)cc3)cc1)[C@@H]2CO
- viability index [1]: 0.86 ± 0.04

SMILES: Cc1noc(C)c1NC(=O)N(C)C[C@@H]1OCc2cn(nn2)CCCC(=O)N([C@H](C)CO)C[C@@H]1C
- viability index [2]: 1.08 ± 0.1

SMILES: C[C@H]1CN([C@@H](C)CO)C(=O)c2cc(/C=C/c3ccccc3)cnc2O[C@H]1CN(C)S(=O)(=O)c1ccccc1F
- viability index [2]: 1.03 ± 0.12

SMILES: CC(=O)N1[C@H](CO)[C@@H](c2ccccc2)C12CN(S(=O)(=O)c1ccccc1)C2
- viability index [2]: 1.11 ± 0.03

SMILES: O=C(C1CCOCC1)N1CC(=O)N2[C@H](C1)[C@H](c1ccc(C#CC3CCCCC3)cc1)[C@@H]2CO
- viability index [2]: 1.03 ± 0.018

SMILES: COc1ccc(S(=O)(=O)N(C)C[C@H]2OCCCC[C@@H](C)Oc3ccc(NC(=O)Cc4ccccc4)cc3C(=O)N([C@@H](C)CO)C[C@H]2C)cc1
- viability index [2]: 0.773 ± 0.061

SMILES: C[C@H]1CN([C@@H](C)CO)C(=O)c2c(c3ccccc3n2C)-c2ccccc2CO[C@@H]1CN(C)C(=O)NC1CCCCC1
- viability index [2]: 1.04 ± 0.11

SMILES: Cc1noc(C)c1NC(=O)N(C)C[C@@H]1OCc2cnnn2CCCC(=O)N([C@H](C)CO)C[C@@H]1C
- viability index [2]: 1.09 ± 0.08
